# According to PubChem BioAssay (NCI):
# The panel holds about 83,000 compounds, 20% with a hit somewhere; the sample as a whole holds those more often.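 Each cell line was grown in a 96-well plate and treated with one concentration of compound for 48 hours. Values below 10 were considered active.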 Activity calls are given as the source filed them.
# System: HCT-116 colon
# Test: NCI-60 one-dose screen, 48 h (100 = growth as untreated, 0 = no growth, -100 = all killed)
# Conditions: 10 µM unless noted
row,Structure (SMILES),growth
1,C=C1C(=O)O[C@H]2[C@H]1CC/C(Cn1cc(-c3cc(C)c(C)cc3C)nn1)=C\CC[C@@]1(C)O[C@@H]21,-87.4% (active)
2,COc1ccc2c(CCCc3ccc(Cl)cc3Cl)c3[n+](cc2c1OC)CCc1cc2c(cc1-3)OCO2,-11.6% (active)
3,CCN1CCN(c2cc(C)nc(N(CCCNc3ccnc4cc(Cl)ccc34)Cc3ccc4c(c3)OCO4)n2)CC1,2.67% (active)
4,O=C1CC(c2ccc(Cl)cc2)c2ncn(-c3cccc(Cl)c3)c2N1 (stereo not drawn),19.1% (inactive)
5,Cc1ccccc1Nc1nc2nonc2nc1Nc1cccc(C)c1C,43% (inactive)
6,Fc1ccc(NCc2cn(-c3ccccc3)nc2-c2ccc(OCc3ccccc3)cc2)cc1Cl,76.8% (inactive)
7,CCCCCCCC(=O)SCC/C=C/[C@@H]1CC(=O)NCc2cccc(n2)C2=N[C@@](C)(CS2)C(=O)N[C@@H](C(C)C)C(=O)O1,-27.7% (active)
8,COC(=O)C1CCc2sc3ncnc(Nc4cn[nH]c4C(=O)Nc4ccc(CN5CCN(C)CC5)cc4)c3c21 (stereo not drawn),3.34% (active)
9,C=CC(=O)N(C)[C@H]1C[C@H]2OC(C)(C1OC)n1c3ccccc3c3c4c(c5c6ccccc6n2c5c31)C(=O)NC4 (stereo partly drawn),-48.4% (active)
10,Cc1cc(N(CCNc2ccnc3cc(Cl)ccc23)Cc2ccc3c(c2)OCO3)nc(N2CCN(C)CC2)n1,9.43% (active)
11,CN1CCN(CCCOc2cccc3nc(Nc4ccc(Cl)c(C(F)(F)F)c4)ccc23)CC1,-82.7% (active)
12,Nc1c2c(c(O)c3c1=C(CO)C=N3)=NCCS2,-90.7% (active)
13,Cc1cc(O)c2c(c1)C1OC(=O)CCCCCN1C1=C2C(=O)c2cccc(OC3CC(O)C(O)C(C)O3)c2C1=O (stereo not drawn),24.5% (inactive)
